Results from the supplement of paper PMC13380429.

Tested on: Vero E6 infected with SARS-CoV-2
Test: morphology score (similarity to uninfected cells); higher = more like uninfected cells
Conditions: 24 h

Structure (SMILES)	morphology score
CC1=C(C(=O)OC2CCCCC2)C(c2ccc([N+](=O)[O-])cc2)C2=C(CC(C)(C)CC2=O)N1 (configuration not stated) (0.833333 µM)	-0.0965
CC(=O)N[C@@H](CCC(N)=O)C(=O)O [aceglutamide] (10 µM)	-0.137
CC(C)(C)NCC(O)c1cc(Cl)c(N)c(Cl)c1 (configuration not stated) [clenbuterol] (10 µM)	-0.0972
CC(O)(CS(=O)(=O)c1ccc(F)cc1)C(=O)Nc1ccc(C#N)c(C(F)(F)F)c1 (configuration not stated) [bicalutamide] (10 µM)	-0.00454
CCc1cc(Cl)c(OC)c(C(=O)NC[C@@H]2CCCN2CC)c1O [eticlopride] (10 µM)	0.426
CN(C)C[C@H](O)Cn1c2ccc(Br)cc2c2cc(Br)ccc21 (racemic) [wiskostatin] (0.833333 µM)	0.146
Cc1c(Cl)cccc1S(=O)(=O)Nc1nc(NCCc2ccccc2)nc2c1CN(Cc1ccccc1)CC2 (10 µM)	0.104

Tested on: Vero E6 infected with SARS-CoV-2
Test: SARS-CoV-2 infection rate relative to infected DMSO; higher = more infection, active = 60 or less
Conditions: 24 h

Structure (SMILES)	SARS-CoV-2 infection rate
CCN(CC)CCOCCOC(=O)C1(c2ccccc2)CCCC1 [carbetapentane] (10 µM)	83% (inactive)
CCOC(=O)[C@H](CCc1ccccc1)N[C@@H](C)C(=O)N1Cc2cc(OC)c(OC)cc2C[C@H]1C(=O)O [moexipril] (10 µM)	90% (inactive)
Cn1nnc(-c2ccc(-c3ccc(N4C[C@H](CO)OC4=O)cc3F)cn2)n1 [tedizolid] (10 µM)	100% (inactive)
O=C(O)c1cccnc1 [niacin] (10 µM)	102% (inactive)
Cn1c(C#N)ccc1-c1ccc2c(c1)C(C)(C)OC(=S)N2 [tanaproget] (10 µM)	102% (inactive)
CNC(=O)[C@H]1O[C@@H](n2cnc3c(NCc4cccc(I)c4)ncnc32)[C@H](O)[C@@H]1O (10 µM)	100% (inactive)
C[C@H]1N=C(N(C)C)N=C(N)N1 [imeglimin] (10 µM)	99% (inactive)
FC(F)(F)c1ccc(N2CCNCC2)nc1Cl (10 µM)	89.5% (inactive)
Fc1ccc(CNc2ncnc3ccc(F)cc23)cc1 [spautin-1] (10 µM)	117% (inactive)
CC(C)=CCC/C(C)=C/CC/C(C)=C/CC[C@]1(C)CCc2cc(O)cc(C)c2O1 [delta-tocotrienol] (10 µM)	104% (inactive)
CC(C)CN(C[C@@H](OP(=O)(O)O)[C@H](Cc1ccccc1)NC(=O)O[C@H]1CCOC1)S(=O)(=O)c1ccc(N)cc1 [fosamprenavir] (10 µM)	109% (inactive)
COc1cc2c(Nc3ccc(Cl)c(Cl)c3F)ncnc2cc1OC[C@@H]1C[C@@H]2CN(C)C[C@@H]2C1 (10 µM)	120% (inactive)
COc1cc2/c(=N/c3ccc(Br)cc3F)nc[nH]c2cc1OCC1CCN(C)CC1 [vandetanib] (10 µM)	102% (inactive)
C=CC(=O)N1CCC[C@@H](n2nc(-c3ccc(Oc4ccccc4)cc3)c3c(N)ncnc32)C1 [ibrutinib] (10 µM)	109% (inactive)
Cc1c(Cl)cccc1S(=O)(=O)Nc1nc(CC(=O)N2CCN(C)CC2)cs1 (10 µM)	110% (inactive)
CCN1CCCC1CNC(=O)c1cc(S(=O)(=O)CC)c(N)cc1OC (configuration not stated) [amisulpride] (10 µM)	105% (inactive)
CCC(CC)[C@H](NC(C)=O)[C@@H]1[C@H](O)[C@@H](C(=O)O)C[C@H]1NC(=N)N [peramivir] (10 µM)	102% (inactive)
O=C(O)C1=CCCN(CCOC(c2ccc(C(F)(F)F)cc2)c2ccc(C(F)(F)F)cc2)C1 (10 µM)	103% (inactive)
COC(=O)[C@@H](N)CS [mecysteine] (10 µM)	112% (inactive)
CC(C)(Oc1ccc(C(=O)c2ccc(Cl)cc2)cc1)C(=O)O [fenofibric-acid] (10 µM)	97% (inactive)

Structure (SMILES)	SARS-CoV-2 infection rate
C=CC[C@]1(O)CC[C@H]2[C@@H]3CCC4=CC(=O)CCC4=C3C=C[C@@]21C [altrenogest] (10 µM)	105% (inactive)
CCN(CCCc1ccccc1)CCCc1ccccc1 [alverine] (10 µM)	62% (inactive)
CCn1cc(C(=O)O)c(=O)c2cnc(N3CCCC3)nc21 [piromidic-acid] (10 µM)	99.5% (inactive)
CN1C(=O)C(Cc2c[nH]c3ccccc23)NC1=S (configuration not stated) [necrostatin-1] (10 µM)	93.5% (inactive)
CN(C)/C=N/c1c(I)cc(I)c(CCC(=O)O)c1I [iopodic-acid] (10 µM)	104% (inactive)
N[C@@H](CCC(=O)N[C@@H](CSN=O)C(=O)NCC(=O)O)C(=O)O [S-nitrosoglutathione] (10 µM)	104% (inactive)
CC(=O)N1CC[N+](C)(C)CC1 [4-acetyl-1,1-dimethylpiperazinium] (10 µM)	88.5% (inactive)
O=c1[nH]c(=O)n([C@H]2C[C@H](O)[C@@H](CO)O2)cc1/C=C/Br [brivudine] (10 µM)	108% (inactive)
CCOc1ccc(C[C@H]2NC(=O)CCSSC[C@@H](C(=O)N3CCC[C@H]3C(=O)N[C@@H](CCCN)C(=O)NCC(N)=O)NC(=O)[C@H](CC(N)=O)NC(=O)[C@H]([C@@H](C)O)NC(=O)[C@H]([C@@H](C)CC)NC2=O)cc1 [atosiban] (10 µM)	91% (inactive)
CCCCCCCCCCCCCCSCC(=O)O [tetradecylthioacetic-acid] (10 µM)	112% (inactive)
Cc1cc(O)c(-c2ccc([C@@H](C)CN)cc2)c2c1[nH]c(=O)c1sccc12 (0.833333 µM)	95% (inactive)
CC(O)(P(=O)(O)O)P(=O)(O)O [etidronic-acid] (10 µM)	103% (inactive)
Fc1ccc2c(CCNCc3cccc(OCC(F)(F)C(F)F)c3)c[nH]c2c1 [idalopirdine] (10 µM)	114% (inactive)
CC1=C(C(=O)OC2CCCCC2)C(c2ccc([N+](=O)[O-])cc2)C2=C(CC(C)(C)CC2=O)N1 (configuration not stated) (0.833333 µM)	104% (inactive)
CC(=O)N[C@@H](CCC(N)=O)C(=O)O [aceglutamide] (10 µM)	105% (inactive)
CC(C)(C)NCC(O)c1cc(Cl)c(N)c(Cl)c1 (configuration not stated) [clenbuterol] (10 µM)	110% (inactive)
CC(O)(CS(=O)(=O)c1ccc(F)cc1)C(=O)Nc1ccc(C#N)c(C(F)(F)F)c1 (configuration not stated) [bicalutamide] (10 µM)	114% (inactive)
CCc1cc(Cl)c(OC)c(C(=O)NC[C@@H]2CCCN2CC)c1O [eticlopride] (10 µM)	63.5% (inactive)
CN(C)C[C@H](O)Cn1c2ccc(Br)cc2c2cc(Br)ccc21 (racemic) [wiskostatin] (0.833333 µM)	110% (inactive)
Cc1c(Cl)cccc1S(=O)(=O)Nc1nc(NCCc2ccccc2)nc2c1CN(Cc1ccccc1)CC2 (10 µM)	94.5% (inactive)
